Assay results as given in ChEMBL document CHEMBL4513135, “CO-ADD screening of IQOG CSIS (Spain) compounds”.
Measured potencies and affinities stand elsewhere.

Key:
Klebsiella pneumoniae = conditions: Concentration 32 ug.mL-1; ASSAY_TEST Inhibition of Bacterial Growth; detection method Absorption (OD600); MEDIA CAMHB; plate type 384well; NBS; CORNING #3640; time 18 hr
Candida albicans = conditions: 32 ug/mL
Cryptococcus neoformans = conditions: Concentration 32 ug.mL-1; ASSAY_TEST Inhibition of Fungal Growth; detection method Resazurin; Absorption (OD600-OD570); plate type 384well; NBS; CORNING #3640

CC(C)(C)OC(=O)Nc1ccc(Cl)cn1
Inhibition (Klebsiella pneumoniae): 13.6% | Inhibition (Candida albicans): -0.26% | Inhibition (Cryptococcus neoformans): -54%

CCOC(=O)c1c(C)[nH]c(=O)c(C#N)c1-c1ccccc1
Inhibition (Klebsiella pneumoniae): 10.06% | Inhibition (Candida albicans): 2.08% | Inhibition (Cryptococcus neoformans): -38.24%

N#Cc1cc(C#N)c(Cl)nc1Cl
Inhibition (Klebsiella pneumoniae): 2.35% | Inhibition (Candida albicans): 33.1% | Inhibition (Cryptococcus neoformans): 24.8%

CNC(=O)c1cc2cc(OCc3ccccc3)ccc2n1C
Inhibition (Klebsiella pneumoniae): 4.29% | Inhibition (Candida albicans): 3.06% | Inhibition (Cryptococcus neoformans): -45.34%

CNC(=O)c1c(Cl)c2cc(OCc3ccccc3)ccc2n1C
Inhibition (Klebsiella pneumoniae): 13.13% | Inhibition (Candida albicans): 4.9% | Inhibition (Cryptococcus neoformans): -46.6%

C#CCNc1nc(N)c(C#N)cc1C#N
Inhibition (Klebsiella pneumoniae): 1.8% | Inhibition (Candida albicans): 2.29% | Inhibition (Cryptococcus neoformans): -24.9%

NNC(=O)Cc1c[nH]c2ccccc12
Inhibition (Klebsiella pneumoniae): 17.86% | Inhibition (Candida albicans): 3.51% | Inhibition (Cryptococcus neoformans): -6.14%

Clc1ccc(-c2cn3ccccc3n2)cc1
Inhibition (Klebsiella pneumoniae): 18.54% | Inhibition (Candida albicans): -1.23% | Inhibition (Cryptococcus neoformans): -7.53%
